# Test results reported in the supplement of paper PMC6607015.
# Structures can show the parent of a compound that is named as a salt.
# Tests used:
# Conditions in all cases: compound concentration in added solution (µM; 5 µl added to 20 µl cells): 10; 18 h
# A431 [1] = assay: LBPA endosome anti-LBPA integrated intensity (sum per cell), Z-score; higher = more LBPA staining
# Summary of the method: (§1)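 HeLa MZ or A431 cells (3,500/well in 20 µl) were seeded onto 5 µl of 10 µM compound solution in duplicate 384-well imaging plates, incubated 18 h, then fixed in 4% PFA. Cells were stained with 6C4 anti-LBPA antibody, filipin, propidium iodide and CellTracker green, and four 20× images were taken per well. MetaXpress segmentation gave per-cell integrated LBPA or filipin intensity, either whole-cell or within LBPA endosomes. Values are Z-scores normalised in AcuityXpress.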
# HeLa MZ [2] = assay: as above
# Summary of the method: as §1
# A431 [3] = assay: whole-cell filipin (free cholesterol) integrated intensity, Z-score; higher = more cholesterol staining
# Summary of the method: as §1
# HeLa MZ [4] = assay: as above
# Summary of the method: as §1
# A431 [5] = assay: filipin (cholesterol) integrated intensity within LBPA endosomes, Z-score; higher = more cholesterol in LBPA endosomes
# Summary of the method: as §1
# HeLa MZ [6] = assay: as above
# Summary of the method: as §1
Structure (SMILES),LBPA endosome anti-LBPA integrated intensity (z-score) (A431 [1]),LBPA endosome anti-LBPA integrated intensity (z-score) (HeLa MZ [2]),whole-cell filipin (z-score) (A431 [3]),whole-cell filipin (z-score) (HeLa MZ [4]),filipin (z-score) (A431 [5]),filipin (z-score) (HeLa MZ [6])
COCCOC(=O)C1=C(C)NC(C)=C(C(=O)OC(C)C)C1c1cccc([N+](=O)[O-])c1 (stereo not drawn) [Nimodipine],-0.345,0.468,0.0525,0.629,-0.323,-0.286
CN(C)C(=N)NC(=N)N [Metformin hydrochloride],-0.525,-0.838,-0.902,-0.3,-0.437,-0.498
CC[C@H]1OC(=O)[C@H](C)[C@@H](O[C@H]2C[C@@](C)(OC)[C@@H](O)[C@H](C)O2)[C@H](C)[C@@H](O[C@@H]2O[C@H](C)C[C@H](N(C)C)[C@H]2O)[C@](C)(O)C[C@@H](C)[C@@H]2N[C@@H](COCCOC)O[C@H]([C@H]2C)[C@]1(C)O [Dirithromycin],-0.436,-0.0354,-0.786,-0.252,-0.507,-0.38
C[C@@](Cc1ccc(O)c(O)c1)(NN)C(=O)O [Carbidopa],-0.613,-0.537,-0.771,-0.705,-0.551,-0.634
Cc1c(N(C)C)c(=O)n(-c2ccccc2)n1C [Amidopyrine],-0.435,-0.447,-0.729,0.0263,-0.495,-0.518
CNC(=C[N+](=O)[O-])NCCSCc1ccc(CN(C)C)o1 [Ranitidine hydrochloride],-0.424,0.0515,-1.03,-1.05,-0.524,-0.559
COc1cc(OC)c(C(=O)CCCN2CCCC2)c(OC)c1 [Buflomedil hydrochloride],-0.502,0.473,-0.535,-0.534,-0.503,-0.263
O=C1NCC2(CCN(CCc3ccccc3)CC2)O1 [Fenspiride hydrochloride],-0.609,-0.156,-1.07,-0.91,-0.575,-0.493
N=C(N)NC(=N)NCCc1ccccc1 [Phenformin hydrochloride],-0.459,0.0471,-0.366,1.16,-0.42,-0.335
C[C@@H]1C[C@H]2[C@@H]3CCC4=CC(=O)C=C[C@]4(C)[C@@]3(Cl)[C@@H](O)C[C@]2(C)[C@@]1(OC(=O)c1ccco1)C(=O)CCl [Mometasone furoate],-0.183,0.598,-0.317,1.11,-0.214,0.7
CCOc1ccccc1OC(c1ccccc1)C1CNCCO1 (stereo not drawn) [Reboxetine mesylate],-0.315,0.133,-0.477,-0.595,-0.205,-0.384
CC(C)(Oc1ccc(C2CC2(Cl)Cl)cc1)C(=O)O (stereo not drawn) [Ciprofibrate],-0.486,-0.255,-0.125,-0.278,-0.419,-0.482
CC(C)(C#N)c1cc(Cn2cncn2)cc(C(C)(C)C#N)c1 [Anastrozole],-0.573,-1.31,-0.205,-0.00341,-0.428,-0.659
CN[C@@H]1[C@@H](O)[C@@H](O[C@@H]2[C@@H](O)[C@H](O[C@H]3OC(CN)=CC[C@H]3N)[C@@H](N)C[C@H]2N)OC[C@]1(C)O [Sisomicin sulfate],-0.541,-0.481,-0.622,-0.546,-0.517,-0.45
CCOC(=O)c1ccc(N)cc1 [Benzocaine],-0.607,-1.32,-0.4,-0.36,-0.613,-0.643
COc1ccc(-c2cc(=O)c3c(O)cc(O[C@@H]4O[C@H](CO[C@@H]5O[C@@H](C)[C@H](O)[C@@H](O)[C@H]5O)[C@@H](O)[C@H](O)[C@H]4O)cc3o2)cc1O [Diosmin],-0.501,-0.4,-0.678,-0.378,-0.518,-0.715
CC1(C)S[C@@H]2[C@H](NC(=O)[C@H](C(=O)O)c3ccsc3)C(=O)N2[C@H]1C(=O)O [Ticarcillin sodium],-0.466,-0.401,-0.165,-0.157,-0.403,-0.501
C#CCN(C)Cc1ccccc1 [Pargyline hydrochloride],-0.443,-0.371,-0.77,-0.65,-0.469,-0.441
"C[C@H]1C[C@@H]2[C@H]([C@@H](O)C[C@@]3(C)[C@H]2CC[C@]3(O)C(=O)CO)[C@@]2(C)C=CC(=O)C=C12 [Methylprednisolone, 6-alpha]",-0.113,0.0903,-0.236,-0.329,-0.297,-0.497
CCOC(=O)C1=C(C)NC(C)=C(C(=O)OC)C1c1cccc(Cl)c1Cl (stereo not drawn) [Felodipine],-0.574,-0.618,-0.869,-0.774,-0.49,-0.476
O=C1c2ccccc2S(=O)(=O)N1CCCCN1CCN(c2ncccn2)CC1 [Ipsapirone],-0.419,0.911,-0.664,-0.262,-0.426,0.0372
CCCCN(CCCC)CCCOC(=O)c1ccc(N)cc1 [Butacaine],1.72,1.93,-0.324,-0.451,0.0505,0.307
NCCCCCC(=O)O [Aminocaproic acid],-0.515,-0.605,-0.556,-0.716,-0.511,-0.479
NS(=O)(=O)Cc1noc2ccccc12 [Zonisamide],-0.257,0.173,-0.0819,0.0656,-0.385,-0.275

Structure (SMILES),LBPA endosome anti-LBPA integrated intensity (z-score) (A431 [1]),LBPA endosome anti-LBPA integrated intensity (z-score) (HeLa MZ [2]),whole-cell filipin (z-score) (A431 [3]),whole-cell filipin (z-score) (HeLa MZ [4]),filipin (z-score) (A431 [5]),filipin (z-score) (HeLa MZ [6])
O=C(O)Cc1ccc(-c2ccccc2)cc1 [Felbinac],-0.537,-0.83,-0.402,-0.285,-0.525,-0.491
CCC[C@@H]1C[C@@H](C(=O)N[C@@H]([C@H]2O[C@H](SC)[C@H](O)[C@@H](O)[C@H]2O)[C@@H](C)O)N(C)C1 [Lincomycin hydrochloride],-0.565,-0.696,-0.903,-1.08,-0.504,-0.682
"CC(C)NCC(O)c1ccc(O)c(O)c1 (single isomer, unassigned; (-)) [(-)-Isoproterenol hydrochloride]",-0.173,-0.052,0.672,-0.415,-0.458,-0.467
CN[C@@H]1[C@H](O[C@H]2[C@H](O[C@H]3[C@H](O)[C@@H](O)[C@H](N=C(N)N)[C@@H](O)[C@@H]3N=C(N)N)O[C@@H](C)[C@]2(O)C=O)O[C@@H](CO)[C@H](O)[C@H]1O [Streptomycin sulfate],-0.673,-1.38,-0.979,-0.78,-0.577,-0.576
CCN(CC)CCOC(=O)C(c1ccccc1)c1ccccc1 [Adiphenine hydrochloride],-0.67,-1.15,-1.14,-0.931,-0.574,-0.637
CCCN[C@H]1CCc2nc(N)sc2C1 [Pramipexole],-0.166,0.761,0.197,0.182,-0.247,-0.149
C[C@]12CC[C@H]3C(=CCc4cc(O)ccc43)[C@@H]1CCC2=O [Equilin],-0.185,0.864,-0.0277,0.614,-0.251,0.186
CC(C)NC(=N)NC(=N)Nc1ccc(Cl)cc1 [Proguanil hydrochloride],-0.302,1.15,-0.0125,0.372,-0.375,-0.0535
CN1[C@@H]2CC[C@H]1C[C@@H](OC(=O)c1c[nH]c3ccccc13)C2 [Tropisetron HCl],-0.35,0.869,-0.234,-0.504,-0.29,0.0878
CN(C)CCN(Cc1ccc(Cl)cc1)c1ccccn1 [Chloropyramine hydrochloride],0.629,4.98,1.63,5.51,1.05,1.3
O=c1cc(-c2ccc(O)c(O)c2)oc2cc(O)cc(O)c12 [Luteolin],-0.401,0.459,-0.523,-0.0366,-0.468,-0.425
CN[C@H](CC(C)C)C(=O)N[C@H]1C(=O)N[C@@H](CC(N)=O)C(=O)N[C@H]2C(=O)N[C@H]3C(=O)N[C@H](C(=O)N[C@H](C(=O)O)c4cc(O)cc(O)c4-c4cc3ccc4O)[C@H](O)c3ccc(c(Cl)c3)Oc3cc2cc(c3O[C@@H]2O[C@H](CO)[C@@H](O)[C@H](O)[C@H]2O[C@H]2C[C@](C)(N)[C@H](O)[C@H](C)O2)Oc2ccc(cc2Cl)[C@H]1O [Vancomycin hydrochloride],-0.435,-0.0824,-0.355,-0.041,-0.42,-0.35
Nc1ccc(S(=O)(=O)Nc2ccc(Cl)nn2)cc1 [Sulfachloropyridazine],-0.463,-0.899,-0.227,-0.78,-0.494,-0.56
Cc1nnc(NS(=O)(=O)c2ccc(N)cc2)s1 [Sulfamethizole],-0.497,-0.619,-0.626,-0.62,-0.469,-0.463
Cn1c(=O)c2c(ncn2CC(=O)O)n(C)c1=O [Acefylline],-0.332,0.383,-0.237,-0.0327,-0.446,-0.485
CCN(CC)CCNC(=O)c1cc(Br)c(N)cc1OC [Bromopride],-0.305,0.899,-0.269,0.199,-0.333,0.158
Cc1cc(N)c2ccccc2[n+]1CCCCCCCCCC[n+]1c(C)cc(N)c2ccccc21 [Dequalinium dichloride],-0.351,0.0986,-0.943,1.23,-0.599,-0.485
CC(c1cc2ccccc2s1)N(O)C(N)=O (stereo not drawn) [Zileuton],-0.514,-0.465,-0.358,-0.366,-0.391,-0.425
C[C@]1(Cn2ccnn2)[C@H](C(=O)O)N2C(=O)C[C@H]2S1(=O)=O [Tazobactam],-0.572,-0.303,-0.35,0.00122,-0.502,-0.538
CNCCc1ccccn1 [Betahistine mesylate],-0.418,-0.427,-0.443,-0.285,-0.457,-0.6
C[C@@H]1NC(=O)NC1=O [Methylhydantoin-5-(L)],-0.307,0.559,-0.263,-0.142,-0.411,-0.338
CN(C)[C@@H]1C(O)=C(C(N)=O)C(=O)[C@@]2(O)C(O)=C3C(=O)c4c(O)cccc4[C@@](C)(O)[C@H]3[C@H](O)[C@@H]12 [Oxytetracycline dihydrate],-0.525,-0.93,-0.872,-0.703,-0.537,-0.753
N=C(N)NCC1COC2(CCCCC2)O1 (stereo not drawn) [Guanadrel sulfate],-0.435,-0.453,-0.472,-0.401,-0.413,-0.438
S=c1[nH]cnc2nc[nH]c12 [Mercaptopurine],-0.731,-1.06,-0.622,-1.37,-0.742,-0.984
